Assay [1] can be described thus: qHTS assay for small molecule agonists of the p53 signaling pathway (AID 651631; calls by dose curve; note: nearly all actives have a fitted effect of over 15% in size). The gist of the method:
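Readout was fluorescence from the LiveBLAzer FRET substrate, applied for 2 h at room temperature after 16 h compound exposure at 37 °C. Cells were the p53RE-bla HCT-116 line, with beta-lactamase driven by p53 response elements.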

The nature of assay [2]: qHTS assay for small molecules that induce genotoxicity in human embryonic kidney cells expressing luciferase-tagged ATAD5 (AID 651632). Note: nearly all actives have a fitted effect of over 15% in size. The gist of the method:
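HEK293T cells carrying a luciferase reporter tagged to ATAD5 were exposed to compound or DMSO vehicle for 16 hr at 37C, 5% CO2. Amplite was added, and after 30 min at room temperature luciferase activity was read as a marker of ATAD5 induction.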

Assay [3] in a line: qHTS assay for small molecule agonists of the p53 signaling pathway - cell viability (AID 651633; calls by dose curve; note: series mostly up to about 83 µM; nearly all actives have a fitted effect of over 30% in size). In a few lines:
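p53RE-bla cells, seeded at 4,000 per well and rested 5 h at 37 C/5% CO2, received compounds in DMSO for 16 h at 37 C. CellTiter-Glo was then added, and luminescence was read after 30 min at room temperature to gauge cytotoxicity.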

Assay [4] is described as follows: qHTS assay for small molecules that induce genotoxicity in human embryonic kidney cells expressing luciferase-tagged ATAD5 - cell viability (AID 651634; calls by dose curve; note: nearly all actives have a fitted effect of over 25% in size). The gist of the method: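 HEK293T cells expressing luciferase-tagged ATAD5 were exposed to compound or DMSO for 15.5 hr at 37C, 5% CO2. Viability was then read as live-cell protease activity by CellTiter-Fluor fluorescence after 30 min at 37C.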

A short description of assay [5]: qHTS assay for small molecule disruptors of the mitochondrial membrane potential - cell viability (AID 720634; calls by dose curve;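 note: human HepG2 liver cancer cells; series mostly up to about 83 µM; nearly all actives have a fitted effect of over 20% in size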). In a few lines:
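HepG2 cells seeded overnight at 37 C, then exposed to compound or DMSO for 1 hr at 37 C, 5% CO2. m-MPI dye added, then CellTiter-Glo for 30 min at room temperature; viability read as ATP luminescence.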

A short description of assay [6]: qHTS assay for small molecule disruptors of the mitochondrial membrane potential (AID 720635). Note: potency is the fitted concentration of half-maximal effect. The gist of the method:
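HepG2 cells (2,000/well) attached overnight at 37C, then took compound for 1 hr at 37C, 5% CO2. Mito-MPS dye was added for 30 min; fluorescence was read at 490/535 nm (monomers) and 540/590 nm (aggregates).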

Assay [7] can be described thus: qHTS assay to test for compound auto fluorescence at 590 nm (red) in HepG2 cells (AID 720674). In a few lines:
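Rose Bengal sodium served as the red fluorophore standard. HepG2 monolayers (overnight attachment, MEM with 10% FBS) were exposed to test compounds for 1 hr at 37 C and read at Ex 540/Em 590 nm.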

Assay [8] is described as follows: qHTS assay to test for compound auto fluorescence at 535 nm (green) in HepG2 cells (AID 720675).
Assay [9] can be described thus: qHTS assay to test for compound auto fluorescence at 590 nm (red) in HEK293 cells (AID 720679). In a few lines:
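Red-channel autofluorescence (Ex/Em 540/590 nm; Rose Bengal sodium reference) was measured after overnight 37C, 5% CO2 exposure of attached HEK293 cells, 2,000 per well in medium with 10% dialyzed FBS.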

Assay [10] in a line: qHTS assay to test for compound auto fluorescence at 535 nm (green) in HEK293 cells (AID 720680).
Assay [11] can be described thus: qHTS assay to test for compound auto fluorescence at 460 nm (blue) in HEK293 cell free culture (AID 720681). In a few lines:
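Test compounds were pinned into cell-free culture medium (DMEM with 10% FBS) and fluorescence was read directly at Ex/Em 405/460 nm. Signals were expressed as fluorescence equivalents of triamterene, with DMSO vehicle as control.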

A short description of assay [12]: qHTS assay to test for compound auto fluorescence at 535 nm (green) in HEK293 cell free culture (AID 720682). In a few lines: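 Compounds were pin-transferred into cell-free DMEM with 10% FBS, and green fluorescence was read at excitation 485 nm and emission 535 nm. Intensities were expressed as fluorescein-equivalent values.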
Assay [13] in a line: qHTS assay to test for compound auto fluorescence at 590 nm (red) in HEK293 cell free culture (AID 720683). The gist of the method: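 Tox21 10K library compounds were pinned into cell-free DMEM with 10% FBS and fluorescence was read at excitation 540 nm. Activity is expressed as Rose Bengal sodium equivalency.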
Assay [14] in a line: qHTS assay to test for compound auto fluorescence at 590 nm (red) in HepG2 cell free culture (AID 720684). The gist of the method: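 Measured in medium alone (MEM containing 10% FBS) following pintool addition of compound; emission at 590 nm with 540 nm excitation, referenced to Rose Bengal sodium.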
Assay [15] in a line: qHTS assay to test for compound auto fluorescence at 460 nm (blue) in HepG2 cell free culture (AID 720685). The gist of the method:
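Compound (23 nL) or DMSO pinned into cell-free MEM with 10% FBS; blue fluorescence read at 405/460 nm excitation/emission, expressed as auto-fluorescence equivalency to triamterene.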

Assay [16] is described as follows: qHTS assay to test for compound auto fluorescence at 535 nm (green) in HepG2 cell free culture (AID 720686).
Assay [17] can be described thus: qHTS assay to test for compound auto fluorescence at 460 nm (blue) in HepG2 cells (AID 720687). The gist of the method:
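Cells (2,000/well in MEM with 10% FBS) attached overnight at 37 C, then were exposed to compound or DMSO for 1 hr at 37 C, 5% CO2. Fluorescence read at Ex/Em 405/460 nm, expressed as triamterene-equivalent signal.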

Assay [18] in a line: qHTS assay to test for compound auto fluorescence at 460 nm (blue) in HEK293 cells (AID 720678). The gist of the method: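 Blue-channel (Ex/Em 405/460 nm) intensity measured in HEK293 cultures after overnight compound exposure at 37C; signal expressed relative to triamterene. Cells plated 2,000 per well in 10% dialyzed FBS medium and allowed 4-5 hr to attach.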
The target in assay [19] is Glucocorticoid receptor (Homo sapiens) (UniProt P04150). Nature of the assay: qHTS assay to identify small molecule agonists of the glucocorticoid receptor (GR) signaling pathway (AID 720691; active = well fitted activation curve with a large enough effect in the signal ratio in the repeat runs, not every such curve was filed as active; the % refers to the signal ratio). The gist of the method: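 GR-bla HeLa cells (beta-lactamase reporter under glucocorticoid response element) were plated 4 h at 37 C/5% CO2, given compounds in DMSO, and incubated 18 h at 37 C. LiveBLAzer B/G FRET substrate was added for 2 h at room temperature, then fluorescence intensity read.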

Assay [20] shares this target. In words: qHTS assay to identify small molecule antagonists of the glucocorticoid receptor (GR) signaling pathway (AID 720692; active = well fitted inhibition curve with a large enough effect in the signal ratio in the repeat runs, not every such curve was filed as active; the % refers to the signal ratio). The gist of the method: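 GR-bla HeLa cells (beta-lactamase reporter under glucocorticoid response element) were pre-plated 4 h at 37 C, treated with compounds plus 5 nM dexamethasone (final) for 18 h, then read by LiveBLAzer B/G FRET fluorescence after 2 h.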

This is an account of results in PubChem BioAssay (Tox21).

Inconclusive results are not listed. The source made the active and inactive calls. Unless noted, calls come from the whole dose curve; as a rule, active = well fitted curve in the direction sought with a large enough effect in the repeat runs; inconclusive = weak or mixed curves; inactive = no such curve, though single readings can be large; an effect the other way counts as inactive or inconclusive.

Sequence of Glucocorticoid receptor (Homo sapiens) (P04150 whole entry, looked up): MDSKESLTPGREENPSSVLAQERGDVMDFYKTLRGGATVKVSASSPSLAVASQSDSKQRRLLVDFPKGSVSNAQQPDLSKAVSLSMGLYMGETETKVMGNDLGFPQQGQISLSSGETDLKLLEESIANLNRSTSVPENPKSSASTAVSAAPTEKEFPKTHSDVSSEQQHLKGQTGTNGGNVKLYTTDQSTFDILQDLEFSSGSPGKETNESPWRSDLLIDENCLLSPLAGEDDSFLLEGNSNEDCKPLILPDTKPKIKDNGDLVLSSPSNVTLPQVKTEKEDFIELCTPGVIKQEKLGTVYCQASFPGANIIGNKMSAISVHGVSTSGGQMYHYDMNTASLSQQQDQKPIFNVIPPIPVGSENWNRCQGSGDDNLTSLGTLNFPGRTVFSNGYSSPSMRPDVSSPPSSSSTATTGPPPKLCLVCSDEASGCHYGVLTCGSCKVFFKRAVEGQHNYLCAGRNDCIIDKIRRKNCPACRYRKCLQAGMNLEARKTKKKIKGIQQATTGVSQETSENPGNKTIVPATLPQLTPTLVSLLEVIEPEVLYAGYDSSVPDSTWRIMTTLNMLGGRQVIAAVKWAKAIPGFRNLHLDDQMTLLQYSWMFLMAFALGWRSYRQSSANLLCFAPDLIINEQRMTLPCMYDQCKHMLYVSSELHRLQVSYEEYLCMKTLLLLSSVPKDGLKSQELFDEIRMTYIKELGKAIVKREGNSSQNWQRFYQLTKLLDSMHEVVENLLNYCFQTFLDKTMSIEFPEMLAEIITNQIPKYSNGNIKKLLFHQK

Regarding `O=NN1CCCCCC1`, the Potency entry in [1], in assay [2], in assay [3], in assay [4], in assay [5] and in assay [6] was “inactive” throughout. Moreover, the call in assay [7], in assay [8], in assay [9], in assay [10], in assay [11] and in assay [12] was inactive. Further, the compound was called inactive in assay [13], in assay [14], in assay [15], in assay [16] and in [17].

`Cc1ccc2ccccc2c1`: the Potency result in assay [1], in assay [2], in assay [3], in [4], in assay [5] and in [6] was “inactive” each time. The result in assay [7], in assay [8], in [18], in assay [9], in assay [10] and in assay [11] was inactive. Moreover, the call in [12], in assay [13], in assay [14], in [15], in assay [16] and in assay [17] was inactive.

For the compound `CCN(C)N=O`, the Potency result in assay [1], in assay [2], in assay [3], in assay [4] and in assay [5] was “inactive” in each case. In assay [6], the Potency was 1900 nM (active). Further, the result in assay [7], in assay [8], in [18], in assay [9], in [10] and in assay [11] was inactive. The call in [12], in [13], in assay [14], in assay [15], in assay [16] and in assay [17] was inactive.

Turning to `O=NN1CCNCC1`, the Potency entry in assay [1], in [2], in assay [3], in [4], in [5] and in assay [6] was “inactive” in each case. Besides, the outcome in assay [7], in assay [8], in assay [18], in [9], in assay [10] and in assay [11] was inactive. The outcome in [12], in [13], in assay [14], in [15], in assay [16] and in assay [17] was inactive.

For the compound `C=CC(C)=O`, the Potency result in [1], in [2], in assay [3], in assay [4], in assay [5] and in [6] was “inactive” each time. Further, the call in [7], in assay [8], in [18], in [9], in [10] and in assay [11] was inactive. Also, the compound was called inactive in assay [12], in assay [13], in assay [14], in assay [15], in assay [16] and in assay [17]. In addition, the outcome in assay [19] was inactive.

For the compound `COC(N)=O`, the Potency entry in assay [1], in [2], in assay [3], in assay [4], in [5] and in assay [6] was “inactive” in each case. Further, the Potency result in [20] is “inactive”. Moreover, the compound was called inactive in [7], in assay [8], in assay [18], in assay [9], in assay [10] and in assay [11]. Further, the compound was called inactive in assay [12], in [13], in [14], in assay [15], in [16] and in assay [17]. Also, in assay [19], the outcome was inactive.

For the compound `COCC(C)N(C(=O)CCl)c1c(C)csc1C` (configuration not stated), the Potency entry in assay [1], in assay [2], in [3], in assay [4], in [5] and in [6] was “inactive” throughout. In addition, the Potency entry in assay [20] was “inactive”. Moreover, the compound was classed as inactive in assay [7], in assay [8], in [18], in assay [9], in [10] and in [11]. The compound was classed as inactive in assay [12], in assay [13], in assay [14], in [15], in [16] and in [17]. Further, the compound was classed as inactive in [19].

On to `O=C(O)C(F)(F)C(F)(F)C(F)(F)C(F)(F)C(F)(F)C(F)(F)C(F)(F)C(F)(F)C(F)(F)C(F)(F)F`, for which the Potency result in assay [1], in assay [2], in assay [3], in assay [4] and in assay [5] was “inactive” throughout. Besides, the outcome in [7], in assay [8], in assay [18], in [9], in assay [10] and in assay [11] was inactive. Also, the compound was classed as inactive in assay [12], in assay [13], in assay [14], in assay [15], in [16] and in assay [17].
